Reference: the supplement of paper PMC10849652
Targets with a hit are over-represented here; the source holds about 8,800 in all. About 0.5% of all pairs of compound and target were hits.

Columns and labels:
Assay in all cases: log2 fold change, soluble protein after heating vs DMSO (PISA); higher = thermal stabilisation; K562 lysate, 10 uM; active = over 0.2 and 3.5 SD of the protein, either way, in both replicates (recomputed)
nilotinib = compound: Cc1cn(-c2cc(NC(=O)c3ccc(C)c(Nc4nccc(-c5cccnc5)n4)c3)cc(C(F)(F)F)c2)cn1 [nilotinib]
Procedure, shortened: (§1)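 K562 pellets were dounce-homogenised in PBS pH 7.4 containing 1 mM MgCl2, and the crude extract, at 1 mg/mL protein, was exposed to 10 μM compound for 30 min. Aliquots were heated for 3 min across 48°C-58°C, pooled, brought to 0.5% NP-40 at 4°C and spun at 21,000xg for 90 min, with the supernatant taken as soluble protein. TMTpro 16plex LC-MS/MS with equalised channel sums quantified that protein. Values are log-two fold changes in thermal stability relative to solvent controls, taken from duplicates.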

[1] = compound: Cc1nc(Nc2n[nH]c3c2CN(C(=O)N[C@H](CN(C)C)c2ccccc2)C3(C)C)c2sccc2n1
Procedure, shortened: as §1

dasatinib = compound: Cc1nc(Nc2ncc(C(=O)Nc3c(C)cccc3Cl)s2)cc(N2CCN(CCO)CC2)n1 [dasatinib]
Procedure, shortened: as §1

[2] = compound: Cc1ncc(-c2ccnc(Nc3ccc(S(C)(=O)=O)cc3)n2)n1C(C)C
Procedure, shortened: as §1

[3] = compound: Cn1cc(-c2ccc3c(c2)CCN3C(=O)Cc2cccc(C(F)(F)F)c2)c2c(N)ncnc21
Procedure, shortened: as §1

quisinostat = compound: Cn1cc(CNCC2CCN(c3ncc(C(=O)NO)cn3)CC2)c2ccccc21 [quisinostat]
Procedure, shortened: as §1

tipifarnib = compound: Cn1cncc1[C@@](N)(c1ccc(Cl)cc1)c1ccc2c(c1)c(-c1cccc(Cl)c1)cc(=O)n2C [tipifarnib]
Procedure, shortened: as §1

[4] = compound: NC(=O)Nc1cc(-c2cccc(F)c2)sc1C(=O)N[C@H]1CCCNC1
Procedure, shortened: as §1

[5] = compound: NC(=O)c1cnc(N[C@@H]2CCCC[C@@H]2N)nc1Nc1cccc(-n2nccn2)c1
Procedure, shortened: as §1

[6] = compound: NC1(c2ccc(-c3nc4ccn5c(=O)[nH]nc5c4cc3-c3ccccc3)cc2)CCC1
Procedure, shortened: as §1

Measured: log2 fold change

GCLM (UniProt P48507)
Sequence of UniProt P48507 (P48507 whole entry, looked up): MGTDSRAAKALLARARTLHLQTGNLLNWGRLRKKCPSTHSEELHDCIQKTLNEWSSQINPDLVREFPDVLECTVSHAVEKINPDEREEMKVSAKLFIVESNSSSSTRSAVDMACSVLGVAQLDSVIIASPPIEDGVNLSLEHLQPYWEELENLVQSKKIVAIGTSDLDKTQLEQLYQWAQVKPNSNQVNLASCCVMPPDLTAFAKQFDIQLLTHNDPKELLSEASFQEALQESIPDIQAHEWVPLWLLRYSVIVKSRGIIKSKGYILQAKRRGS
inactive: nilotinib -0.03 | [1] 0.016 | dasatinib -0.033 | [2] 0.013 | [3] 0.027 | quisinostat 0.016 | tipifarnib 0.007 | [4] 0 | [5] -0.005 | [6] -0.005

DVL2 (UniProt O14641)
inactive: nilotinib -0.03 | [1] -0.003 | dasatinib -0.114 | [2] 0.027 | [3] -0.063 | quisinostat -0.13 | tipifarnib -0.027 | [4] 0.102 | [5] 0.236 | [6] -0.097

EBP (UniProt Q15125)
inactive: nilotinib 0.081 | [1] -0.016 | dasatinib -0.05 | [2] 0.018 | [3] -0.137 | quisinostat 0.038 | tipifarnib -0.03 | [4] 0.042 | [5] -0.006 | [6] -0.05

ENGASE (UniProt Q8NFI3)
Sequence of UniProt Q8NFI3 (Q8NFI3 whole entry, looked up): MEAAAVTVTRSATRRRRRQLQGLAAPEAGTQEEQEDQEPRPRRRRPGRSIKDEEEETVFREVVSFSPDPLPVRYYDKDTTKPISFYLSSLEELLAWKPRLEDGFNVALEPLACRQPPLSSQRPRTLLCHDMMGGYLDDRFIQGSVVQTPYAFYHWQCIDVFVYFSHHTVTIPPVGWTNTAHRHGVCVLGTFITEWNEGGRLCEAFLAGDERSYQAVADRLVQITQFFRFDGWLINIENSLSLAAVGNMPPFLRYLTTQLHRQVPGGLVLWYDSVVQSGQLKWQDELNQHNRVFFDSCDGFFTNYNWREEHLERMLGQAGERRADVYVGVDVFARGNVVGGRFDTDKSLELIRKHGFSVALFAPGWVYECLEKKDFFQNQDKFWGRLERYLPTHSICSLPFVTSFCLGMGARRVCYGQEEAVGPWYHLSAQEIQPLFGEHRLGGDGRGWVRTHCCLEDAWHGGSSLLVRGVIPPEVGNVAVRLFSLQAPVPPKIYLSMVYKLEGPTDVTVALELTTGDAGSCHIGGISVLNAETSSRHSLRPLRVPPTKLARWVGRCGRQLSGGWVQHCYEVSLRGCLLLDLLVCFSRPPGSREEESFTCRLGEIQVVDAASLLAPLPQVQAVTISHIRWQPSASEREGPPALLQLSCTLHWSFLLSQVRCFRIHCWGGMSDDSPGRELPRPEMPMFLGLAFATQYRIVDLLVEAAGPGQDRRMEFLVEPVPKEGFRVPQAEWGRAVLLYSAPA
inactive: nilotinib 0.02 | [1] -0.083 | dasatinib 0.029 | [2] -0.034 | [3] 0.028 | quisinostat 0.009 | tipifarnib 0.043 | [4] -0.04 | [5] 0.011 | [6] -0.025

GABPB1 (UniProt Q06547)
inactive: nilotinib -0.008 | [1] 0.012 | dasatinib -0.051 | [2] -0.023 | [3] 0.05 | quisinostat -0.036 | tipifarnib 0.007 | [4] 0.031 | [5] 0.05 | [6] 0.033

FADS1, A0A0A0MR51
inactive: nilotinib 0.065 | [1] -0.078 | dasatinib 0.04 | [2] 0.02 | [3] 0.079 | quisinostat 0.004 | tipifarnib 0.069 | [4] 0.008 | [5] -0.114 | [6] 0.022

GDPD1 (UniProt Q8N9F7)
inactive: nilotinib -0.047 | [1] 0.011 | dasatinib 0.026 | [2] 0.011 | [3] -0.05 | quisinostat -0.056 | tipifarnib 0.024 | [4] -0.02 | [5] 0.053 | [6] -0.017

GFPT1 (UniProt Q06210)
Sequence of UniProt Q06210 (Q06210 whole entry, looked up): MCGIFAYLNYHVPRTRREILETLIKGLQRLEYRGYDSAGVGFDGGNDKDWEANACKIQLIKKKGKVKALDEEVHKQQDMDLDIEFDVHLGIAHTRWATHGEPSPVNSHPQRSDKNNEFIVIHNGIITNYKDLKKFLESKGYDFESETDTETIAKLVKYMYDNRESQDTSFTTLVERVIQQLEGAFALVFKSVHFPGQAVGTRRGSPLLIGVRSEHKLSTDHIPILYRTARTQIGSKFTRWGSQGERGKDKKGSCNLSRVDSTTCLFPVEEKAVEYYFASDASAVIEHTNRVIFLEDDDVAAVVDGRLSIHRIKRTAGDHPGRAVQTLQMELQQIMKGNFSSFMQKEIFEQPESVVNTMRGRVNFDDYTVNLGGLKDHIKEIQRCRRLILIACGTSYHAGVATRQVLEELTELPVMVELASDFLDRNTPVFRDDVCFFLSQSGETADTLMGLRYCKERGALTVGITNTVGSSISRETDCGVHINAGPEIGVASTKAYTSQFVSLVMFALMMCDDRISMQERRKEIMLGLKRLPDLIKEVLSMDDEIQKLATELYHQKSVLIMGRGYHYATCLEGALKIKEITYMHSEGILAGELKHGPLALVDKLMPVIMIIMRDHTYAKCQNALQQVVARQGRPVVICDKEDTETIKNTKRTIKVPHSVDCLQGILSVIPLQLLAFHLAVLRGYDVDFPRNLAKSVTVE
inactive: nilotinib 0.003 | [1] -0.009 | dasatinib -0.013 | [2] 0.008 | [3] 0.002 | quisinostat -0.031 | tipifarnib -0.006 | [4] 0.027 | [5] -0.003 | [6] -0.025

EXOC5 (UniProt O00471)
inactive: nilotinib 0.008 | [1] -0.025 | dasatinib -0.063 | [2] -0.003 | [3] 0.047 | quisinostat -0.044 | tipifarnib 0.006 | [4] 0.014 | [5] 0.01 | [6] 0.002

EPRS (UniProt P07814)
inactive: nilotinib 0.005 | [1] -0.002 | dasatinib -0.039 | [2] -0.01 | [3] 0.039 | quisinostat 0 | tipifarnib 0.011 | [4] 0.039 | [5] 0.002 | [6] -0.026

ERLIN2 (UniProt O94905)
inactive: nilotinib -0.009 | [1] 0.001 | dasatinib -0.013 | [2] -0.019 | [3] 0.03 | quisinostat 0.021 | tipifarnib 0.012 | [4] -0.038 | [5] 0.012 | [6] -0.01

FBXO38 (UniProt Q6PIJ6)
inactive: nilotinib 0.157 | [1] -0.203 | dasatinib -0.03 | [2] -0.125 | [3] -0.069 | quisinostat -0.028 | tipifarnib -0.071 | [4] 0.026 | [5] -0.031 | [6] 0.012

ENO1, A0A2R8YEM5
inactive: nilotinib -0.021 | [1] -0.017 | dasatinib -0.013 | [2] 0.002 | [3] -0.021 | quisinostat -0.005 | tipifarnib 0.053 | [4] -0.026 | [5] 0.002 | [6] -0.008

FBXO22 (UniProt Q8NEZ5)
inactive: nilotinib 0.005 | [1] 0.021 | dasatinib -0.028 | [2] -0.036 | [3] 0.025 | quisinostat -0.047 | tipifarnib 0.034 | [4] 0.012 | [5] -0.007 | [6] -0.016

FAM114A2 (UniProt Q9NRY5)
inactive: nilotinib 0.152 | [1] 0.053 | dasatinib -0.028 | [2] 0.031 | [3] 0.002 | quisinostat 0.02 | tipifarnib -0.231 | [4] 0 | [5] 0.009 | [6] -0.071

EIF1 (UniProt P41567)
inactive: nilotinib 0.126 | [1] 0.084 | dasatinib 0.001 | [2] 0.142 | [3] -0.03 | quisinostat 0.133 | tipifarnib 0 | [4] -0.018 | [5] -0.076 | [6] -0.032

GEMIN2 (UniProt O14893)
Sequence of UniProt O14893 (O14893 whole entry, looked up): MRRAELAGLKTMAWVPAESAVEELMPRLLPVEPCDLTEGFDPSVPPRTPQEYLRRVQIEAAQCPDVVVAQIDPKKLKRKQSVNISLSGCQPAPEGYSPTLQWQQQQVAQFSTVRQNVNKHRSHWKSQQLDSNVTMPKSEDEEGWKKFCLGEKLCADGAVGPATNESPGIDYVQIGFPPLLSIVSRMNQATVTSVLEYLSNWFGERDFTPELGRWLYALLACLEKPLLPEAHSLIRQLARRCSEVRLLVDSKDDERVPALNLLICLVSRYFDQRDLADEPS
inactive: nilotinib -0.019 | [1] 0.014 | dasatinib -0.03 | [2] 0.032 | [3] -0.033 | quisinostat 0.142 | tipifarnib 0.059 | [4] 0.004 | [5] -0.039 | [6] 0.049

ENSA isoform 3 (UniProt O43768)
Sequence of UniProt O43768 (O43768 whole entry, looked up): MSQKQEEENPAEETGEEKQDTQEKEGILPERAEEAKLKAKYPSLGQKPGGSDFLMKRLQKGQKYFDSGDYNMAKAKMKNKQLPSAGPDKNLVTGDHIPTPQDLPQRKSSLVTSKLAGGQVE
inactive: nilotinib -0.022 | [1] -0.011 | dasatinib 0.07 | [2] 0.013 | [3] -0.002 | quisinostat 0.051 | tipifarnib -0.002 | [4] -0.025 | [5] -0.029 | [6] 0.021

FLAD1 (UniProt Q8NFF5)
inactive: nilotinib 0.051 | [1] -0.026 | dasatinib 0.002 | [2] 0.024 | [3] 0.019 | quisinostat -0.129 | tipifarnib 0 | [4] 0.03 | [5] 0.017 | [6] -0.026

EDARADD (UniProt Q8WWZ3)
inactive: nilotinib 0.076 | [1] -0.036 | dasatinib -0.004 | [2] 0.008 | [3] 0.023 | quisinostat 0.07 | tipifarnib 0.065 | [4] -0.05 | [5] -0.032 | [6] 0.019

EIF2AK1 (UniProt Q9BQI3)
inactive: nilotinib -0.006 | [1] 0.211 | dasatinib -0.027 | [2] -0.154 | [3] 0.078 | quisinostat -0.077 | tipifarnib 0.007 | [4] -0.031 | [5] 0.062 | [6] 0.021

EIF2B4 (UniProt Q9UI10)
Sequence of UniProt Q9UI10 (Q9UI10 whole entry, looked up): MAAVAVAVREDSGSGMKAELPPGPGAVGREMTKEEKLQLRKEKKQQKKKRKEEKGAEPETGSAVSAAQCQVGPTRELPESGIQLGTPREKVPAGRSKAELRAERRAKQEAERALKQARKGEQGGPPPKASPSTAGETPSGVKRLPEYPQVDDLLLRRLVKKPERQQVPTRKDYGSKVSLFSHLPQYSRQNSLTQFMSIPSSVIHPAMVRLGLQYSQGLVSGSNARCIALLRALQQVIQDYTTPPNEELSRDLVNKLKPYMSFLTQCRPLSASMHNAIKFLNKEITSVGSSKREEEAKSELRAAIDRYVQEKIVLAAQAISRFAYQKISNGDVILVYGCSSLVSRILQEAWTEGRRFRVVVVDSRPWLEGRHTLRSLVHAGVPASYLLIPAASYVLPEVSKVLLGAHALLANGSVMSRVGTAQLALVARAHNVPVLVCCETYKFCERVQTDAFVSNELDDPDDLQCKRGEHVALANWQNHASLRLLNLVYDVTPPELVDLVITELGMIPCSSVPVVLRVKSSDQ
inactive: nilotinib 0.053 | [1] -0.005 | dasatinib 0.014 | [2] 0.033 | [3] -0.022 | quisinostat 0.02 | tipifarnib 0.016 | [4] 0.022 | [5] 0.039 | [6] -0.021

GBF1 (UniProt Q92538)
Sequence of UniProt Q92538 (Q92538 whole entry, looked up): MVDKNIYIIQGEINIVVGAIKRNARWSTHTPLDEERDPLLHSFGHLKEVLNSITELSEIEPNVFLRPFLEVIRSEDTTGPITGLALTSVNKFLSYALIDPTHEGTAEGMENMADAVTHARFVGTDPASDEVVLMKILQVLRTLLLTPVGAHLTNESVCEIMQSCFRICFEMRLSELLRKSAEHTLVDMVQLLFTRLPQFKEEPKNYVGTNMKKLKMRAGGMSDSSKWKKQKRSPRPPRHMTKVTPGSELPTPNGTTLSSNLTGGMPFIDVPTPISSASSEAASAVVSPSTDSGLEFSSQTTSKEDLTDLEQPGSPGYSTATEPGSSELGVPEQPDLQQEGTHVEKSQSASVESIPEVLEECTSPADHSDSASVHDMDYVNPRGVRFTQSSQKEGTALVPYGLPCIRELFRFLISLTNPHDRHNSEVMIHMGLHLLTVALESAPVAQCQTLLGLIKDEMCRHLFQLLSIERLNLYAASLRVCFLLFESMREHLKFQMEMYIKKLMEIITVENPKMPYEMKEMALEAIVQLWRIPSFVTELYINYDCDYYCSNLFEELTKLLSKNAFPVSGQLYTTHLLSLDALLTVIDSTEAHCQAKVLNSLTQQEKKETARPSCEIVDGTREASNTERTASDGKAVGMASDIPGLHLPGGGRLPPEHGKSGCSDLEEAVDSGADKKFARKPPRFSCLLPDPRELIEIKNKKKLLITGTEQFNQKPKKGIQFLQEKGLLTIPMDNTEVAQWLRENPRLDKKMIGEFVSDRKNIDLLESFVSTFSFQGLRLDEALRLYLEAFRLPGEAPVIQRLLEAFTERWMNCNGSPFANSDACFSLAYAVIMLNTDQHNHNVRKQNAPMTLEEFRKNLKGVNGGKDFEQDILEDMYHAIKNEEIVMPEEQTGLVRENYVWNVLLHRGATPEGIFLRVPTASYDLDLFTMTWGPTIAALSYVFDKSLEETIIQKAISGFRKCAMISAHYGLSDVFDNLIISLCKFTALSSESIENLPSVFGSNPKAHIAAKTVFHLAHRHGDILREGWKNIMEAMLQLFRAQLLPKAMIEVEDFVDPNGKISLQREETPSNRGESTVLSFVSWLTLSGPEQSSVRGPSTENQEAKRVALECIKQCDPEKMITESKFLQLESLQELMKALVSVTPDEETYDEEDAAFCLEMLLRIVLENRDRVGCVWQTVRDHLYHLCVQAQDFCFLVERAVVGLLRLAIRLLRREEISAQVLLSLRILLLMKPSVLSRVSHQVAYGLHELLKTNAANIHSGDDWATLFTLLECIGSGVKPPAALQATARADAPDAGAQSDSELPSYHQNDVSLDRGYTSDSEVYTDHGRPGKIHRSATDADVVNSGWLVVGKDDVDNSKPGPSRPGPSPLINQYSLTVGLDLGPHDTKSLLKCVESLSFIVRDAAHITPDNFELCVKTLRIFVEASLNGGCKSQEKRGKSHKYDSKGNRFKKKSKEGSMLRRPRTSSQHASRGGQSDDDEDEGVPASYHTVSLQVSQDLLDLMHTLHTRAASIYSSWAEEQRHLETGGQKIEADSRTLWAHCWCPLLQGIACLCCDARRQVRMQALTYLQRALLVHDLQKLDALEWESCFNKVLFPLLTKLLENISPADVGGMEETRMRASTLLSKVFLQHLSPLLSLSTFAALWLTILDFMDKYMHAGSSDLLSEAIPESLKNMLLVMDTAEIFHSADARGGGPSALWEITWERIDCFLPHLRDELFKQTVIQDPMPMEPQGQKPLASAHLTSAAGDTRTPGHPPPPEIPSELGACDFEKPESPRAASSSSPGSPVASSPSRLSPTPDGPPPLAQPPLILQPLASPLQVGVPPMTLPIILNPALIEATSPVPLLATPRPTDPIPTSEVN
inactive: nilotinib -0.021 | [1] 0.02 | dasatinib -0.088 | [2] 0.027 | [3] 0.021 | quisinostat -0.04 | tipifarnib -0.003 | [4] 0.054 | [5] 0.018 | [6] -0.034

FBXO9 (UniProt Q9UK97)
Sequence of UniProt Q9UK97 (Q9UK97 whole entry, looked up): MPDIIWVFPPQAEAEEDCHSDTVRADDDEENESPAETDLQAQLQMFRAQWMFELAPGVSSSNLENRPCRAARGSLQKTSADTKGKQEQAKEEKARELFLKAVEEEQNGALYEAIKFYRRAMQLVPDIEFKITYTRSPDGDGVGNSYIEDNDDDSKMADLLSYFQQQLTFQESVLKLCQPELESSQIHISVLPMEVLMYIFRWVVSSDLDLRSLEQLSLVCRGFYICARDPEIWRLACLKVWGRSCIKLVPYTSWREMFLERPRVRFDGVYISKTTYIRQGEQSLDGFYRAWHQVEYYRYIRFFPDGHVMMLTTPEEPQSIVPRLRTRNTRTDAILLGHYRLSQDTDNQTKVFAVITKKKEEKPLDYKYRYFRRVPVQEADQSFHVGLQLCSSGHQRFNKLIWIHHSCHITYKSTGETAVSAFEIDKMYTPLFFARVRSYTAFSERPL
inactive: nilotinib -0.076 | [1] 0.003 | dasatinib 0.059 | [2] 0.02 | [3] 0.021 | quisinostat -0.045 | tipifarnib -0.092 | [4] 0.177 | [5] 0.127 | [6] 0.127

ECH1 (UniProt Q13011)
inactive: nilotinib -0.008 | [1] -0.019 | dasatinib 0.195 | [2] -0.003 | [3] 0.02 | quisinostat -0.008 | tipifarnib 0.022 | [4] 0.001 | [5] -0.022 | [6] 0.193

DYRK1A (UniProt Q13627)
inactive: nilotinib -0.018 | [1] 0.062 | dasatinib -0.021 | [2] 0.031 | [3] 0.033 | quisinostat -0.026 | tipifarnib -0.06 | [4] 0.072 | [5] -0.01 | [6] -0.013

FANCD2 isoform 1 (UniProt Q9BXW9)
inactive: nilotinib 0.015 | [1] -0.002 | dasatinib -0.066 | [2] 0.048 | [3] 0 | tipifarnib -0.037 | [4] 0.018 | [5] 0.033 | [6] -0.124
active: quisinostat -0.238

DTWD1 (UniProt Q8N5C7)
inactive: nilotinib 0.007 | [1] -0.039 | dasatinib -0.034 | [2] 0.01 | [3] -0.02 | quisinostat -0.067 | tipifarnib -0.007 | [4] 0.002 | [5] -0.008 | [6] 0.049
